# Test results from the supplement of paper PMC6555819.
# How the values were obtained:
# Test in all cases: PBM binding z-score (relative to random genomic background probes); higher = stronger binding; sequences stand for … in GC…GCGATTGACAGCGTAGAATGAAGG
# [1] = tested on: FXR:RXRa (NR concentration 270 nM, RXRa partner concentration 90 nM)
# Method in brief: (§1)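 The probes on custom Agilent 4×180K protein-binding microarrays were double-stranded, with 34-nt variable regions bearing direct-repeat seeds, single-nucleotide variants, half-site ablations and random human genomic background sequences. Incubation lasted 1 h with ligand-free nuclear receptor dimers in PBS pH 7.4, 2% milk, 0.02% Triton X-100, 1 mM DTT, 0.2 mg/mL BSA and 0.4 mg/ml salmon testes DNA. Antibodies against each partner (one per run) detected bound dimers, and fluorescence scans were regression-normalized. Binding z-scores take the random background probes as reference.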
# [2] = tested on: LXRa:RXRa (NR concentration 270 nM, RXRa partner concentration 90 nM)
# Method in brief: as §1
# [3] = tested on: LXRa homodimer (NR concentration 270 nM)
# Method in brief: as §1
# [4] = tested on: LXRb:RXRa (NR concentration 270 nM, RXRa partner concentration 90 nM)
# Method in brief: as §1
# [5] = tested on: LXRb homodimer (NR concentration 270 nM)
# Method in brief: as §1
# [6] = tested on: PPARa:RXRa (NR concentration 270 nM, RXRa partner concentration 90 nM)
# Method in brief: as §1
# [7] = tested on: PPARg:RXRa (NR concentration 180 nM, RXRa partner concentration 90 nM)
# Method in brief: as §1
# [8] = tested on: PPARg:RXRa 270nM:90nM, anti-RXR (NR concentration 270 nM, RXRa partner concentration 90 nM)
# Method in brief: as §1
# [9] = tested on: PPARg:RXRa 30nM:10nM, anti-RXR (NR concentration 30 nM, RXRa partner concentration 10 nM)
# Method in brief: as §1
# [10] = tested on: PPARg:RXRa 90nM:30nM, anti-RXR (NR concentration 90 nM, RXRa partner concentration 30 nM)
# Method in brief: as §1
# [11] = tested on: PPARg:RXRa DBDmut IVT, anti-RXR (DBD mutation: RXRa K156A/R161A, NR concentration 270 nM, RXRa partner concentration 90 nM)
# Method in brief: as §1
# [12] = tested on: PPARg:RXRa IVT, anti-PPARg (NR concentration 270 nM, RXRa partner concentration 90 nM)
# Method in brief: as §1
# [13] = tested on: PPARg DBDmut:RXRa IVT, anti-PPARg (DBD mutation: PPARg1 K132A/R137A, NR concentration 270 nM, RXRa partner concentration 90 nM)
# Method in brief: as §1
# [14] = tested on: PPARg DBDmut IVT, anti-PPARg (DBD mutation: PPARg1 K132A/R137A, NR concentration 270 nM)
# Method in brief: as §1
# [15] = tested on: PPARg homodimer (NR concentration 180 nM)
# Method in brief: as §1
# [16] = tested on: PXR:RXRa (NR concentration 270 nM, RXRa partner concentration 90 nM)
# Method in brief: as §1
# [17] = tested on: PXR homodimer (NR concentration 270 nM)
# Method in brief: as §1
# [18] = tested on: RARa:RXR (NR concentration 270 nM, RXRa partner concentration 90 nM)
# Method in brief: as §1
# [19] = tested on: RARa homodimer (NR concentration 270 nM)
# Method in brief: as §1
# [20] = tested on: RARb:RXRa (NR concentration 270 nM, RXRa partner concentration 90 nM)
# Method in brief: as §1
Sequence,PBM binding z-score [1],PBM binding z-score [2],PBM binding z-score [3],PBM binding z-score [4],PBM binding z-score [5],PBM binding z-score [6],PBM binding z-score [7],PBM binding z-score [8],PBM binding z-score [9],PBM binding z-score [10],PBM binding z-score [11],PBM binding z-score [12],PBM binding z-score [13],PBM binding z-score [14],PBM binding z-score [15],PBM binding z-score [16],PBM binding z-score [17],PBM binding z-score [18],PBM binding z-score [19],PBM binding z-score [20]
CTACCGAGGTGAACAAGGTCGTTGATTACTATTC,1.49,1.66,0.107,2.37,-0.186,3.16,1.79,1.8,0.0798,0.754,2.91,3.47,0.523,0.329,0.965,3.25,1.95,2.62,-0.15,2.19
CCGACTGGGGCAGAAATGTTACCATACCATCCGG,-0.183,-0.371,-0.171,-0.528,-0.781,-0.385,0.729,-0.0813,-0.351,-0.433,1.57,0.993,-0.699,-1.22,-0.25,-0.347,-0.252,-0.499,-0.698,0.0353
ACAGACAGGTGCTGAAGGTAACTCAGGCTATCAT,-0.388,-0.633,-0.46,-0.677,-0.731,-0.462,0.398,-0.189,-0.203,-0.342,-0.133,-0.503,-0.162,0.258,-0.279,-0.445,-0.113,-0.341,-0.406,-0.476
ATCTCTAGGTAAAGATAGTCCAGTGAATGCAAAT,0.226,0.368,-0.00685,-0.0224,0.398,-0.051,0.458,0.219,0.157,0.0539,2.01,1.66,1.44,0.736,0.414,-0.159,0.523,-0.259,0.93,-0.257
TTACCAAGGTGAGGTGAGGTCGTTGATCCAACTC,2.75,1.64,-0.251,1.2,-0.802,2.03,0.585,1.25,0.427,0.705,1.36,2.9,-0.05,-0.0548,0.645,4.64,0.773,2.2,-0.25,1.93
GATACAGGGTCAGCTAGAGGCCATAGTATGGAAA,4.67,3.04,-0.128,2.94,-0.352,4.53,4.05,3.34,0.897,2.51,0.981,2.33,0.47,-0.0794,2.26,3.96,0.241,4.62,0.222,4.15
CTACCAAGGTGAACAAGGTCGTTGAATACTATTC,1.52,1.23,0.0934,1.87,-0.659,2.68,1.19,1.39,0.333,0.702,2.52,2.79,0.336,0.338,0.802,2.75,2.05,2.46,0.109,2.03
AACGAAAGGTCGAGGTGAGTATAGAGAAAGGGAA,4.3,3.7,-0.0292,2.86,0.0857,4.71,3.34,3.82,1.16,2.59,0.47,2.34,0.731,0.177,1.1,2.6,0.272,3.51,0.313,4.23
CAAACTAGGTCAAAGAGGTCAAAGTCCGTGCGTA,6.71,6.33,6.39,5.91,2.23,6.17,8.55,7.69,6.36,7.64,8.36,8.45,2.17,1.31,5.02,6.37,10.5,6.42,2.57,4.77
TCATATAGGTAAATGCTAGATGAAAGTCCGATCT,0.267,0.34,-0.249,0.68,-0.163,1.06,1.06,1.99,3.6,2.79,3.61,1.84,0.931,1.42,-0.0567,0.422,0.0659,0.328,0.951,0.201
AGAATGTGGTTAAGATCAGGGAAACAGAATACAT,0.33,-0.14,0.153,0.27,0.174,0.172,0.496,0.291,0.299,-0.247,-0.145,0.0486,0.832,0.677,0.635,0.308,0.679,0.217,0.647,0.103
AGAATGAGGTTATACGTAGATCAGGCAAGAAAGT,1.83,1.82,-0.142,1.29,-0.0449,3.31,1.97,2.21,0.758,1.71,3.76,2.33,1.04,0.362,0.366,1.01,0.159,1.51,0.831,1.29
ATCTCTAGGTAAAGATAGTTCAGTCAATGCAAAT,0.395,4.34,0.831,0.948,0.433,0.518,0.623,0.469,0.292,0.471,2.07,1.73,0.964,1,0.843,1.05,0.38,0.522,0.556,0.692
TCTCGGAGGACAGGAAGGTCAGAGCTTTCCAGAG,0.736,1.07,0.00105,0.899,-0.565,1.87,-0.0448,1.49,2.39,1.78,1.52,0.389,-1.38,-1.7,0.357,1.36,-0.0214,1.42,0.192,2.76
GGAACTAGGGCATTCGAGTTGATAGCATGGCGAT,0.225,0.214,-0.0911,-0.433,-0.474,2.54,3.49,3.04,0.86,1.91,7.47,7.05,0.246,1.27,0.796,1.44,-0.109,0.587,-0.515,0.965
